{
  "source": "PubChem BioAssay AID1947",
  "about": "(The Scripps Research Institute Molecular Screening Center, 2009)",
  "note": "Hit rate of the full screen: of about 300,000 compounds, about 990 (0.33%) were called active.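 How the source made its calls: active means inhibition above the screen mean inhibition plus 3 SD, computed separately per campaign (cut at about 18% in these data); inactive means the rest.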 The full list was thinned out, with actives kept by preference.",
  "data": [
    {"test_system": "Fam108B (ABHD17B) serine hydrolase [Mus musculus]", "test": "mouse Fam108B serine hydrolase inhibitors, primary screen, counter-screen for RBBP9 inhibitor project, biochemical, fluorescence polarization (AID 1947);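 further: inhibitors lower polarization as less probe binds the enzyme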", "settings": "recombinant Fam108B, FP-Rh probe fluorescence polarization; at 9.51 µM; hits give high values", "values": [
      {"smiles": "Cc1cc(=O)oc2c3c(cc(OCC(=O)NCc4ccccn4)c12)OC(C)(C)CC3", "inhibition": "-1.76% (inactive)"},
      {"smiles": "O=C1NC(c2cccc(Cl)c2)Nc2ccccc21", "note": "(stereo unspecified)", "inhibition": "-1.96% (inactive)"},
      {"smiles": "COC(=O)c1cc(N2CCNCC2)nc2ccccc12", "inhibition": "1.69% (inactive)"},
      {"smiles": "CCCCCCC(=O)Nc1nc(C)c(-c2csc(Nc3cc(Cl)ccc3OC)n2)s1", "inhibition": "11.8% (inactive)"},
      {"smiles": "CC(=O)Nc1ccc(S(=O)(=O)Nc2nc(-c3ccc(C(C)(C)C)cc3)cs2)cc1", "inhibition": "5.38% (inactive)"},
      {"smiles": "COc1ccc(NC(=O)CCCN2C(=O)C(c3ccccc3)Oc3cccnc32)cc1", "note": "(stereo unspecified)", "inhibition": "-1.86% (inactive)"},
      {"smiles": "COc1ccc(Nc2nc(-c3cccnc3)nc3ccccc23)cn1", "inhibition": "-1.81% (inactive)"},
      {"smiles": "O=C1N[C@@H](Cc2ccccc2)C(=O)N2[C@@H]3N(S(=O)(=O)c4ccc(F)cc4)c4ccccc4[C@]3(Br)C[C@@H]12", "inhibition": "2.06% (inactive)"},
      {"smiles": "CCC/C(C)=N\\Nc1nc2c(c(=O)n(C)c(=O)n2C)n1C", "inhibition": "0.84% (inactive)"},
      {"smiles": "Cc1ccc(-c2ccnc3nc(Sc4ncc(C(F)(F)F)cc4Cl)nn23)cc1", "inhibition": "-3.23% (inactive)"},
      {"smiles": "C=CCCC(=O)Nc1nc(C)c(-c2csc(Nc3ccc(Cl)cc3)n2)s1", "inhibition": "-6.01% (inactive)"},
      {"smiles": "CC1CC(C)CN(S(=O)(=O)c2cccc(C(=O)N3C(=O)c4cccc(N)c4C3=O)c2)C1", "note": "(stereo unspecified)", "inhibition": "-1.13% (inactive)"},
      {"smiles": "O=C(O)c1cccc(N2C(=O)Nc3ccccc3N2O)c1", "inhibition": "0.58% (inactive)"},
      {"smiles": "CC1(C)C2CCC1(C)C(OC(=O)c1ccc(O)cc1)C2", "note": "(stereo unspecified)", "inhibition": "-4.06% (inactive)"},
      {"smiles": "CC[N+](C)(CC)CCC[n+]1c(-c2ccccc2)c2cc(N)ccc2c2ccc(N)cc21", "inhibition": "74.1% (active)"},
      {"smiles": "FC(F)(F)c1cc(-c2ccco2)nc(NCc2ccc(Cl)cc2)n1", "inhibition": "-10.7% (inactive)"},
      {"smiles": "O=[N+]([O-])c1ccc(N/N=C/c2ccccc2)cc1", "inhibition": "5.14% (inactive)"},
      {"smiles": "COc1ccc(C2=Nc3cc(C)ccc3OC2)cc1", "inhibition": "-0.41% (inactive)"},
      {"smiles": "CC(=O)Nc1ccc(Oc2ccc3c(c2)C(=O)NC3=O)cc1", "inhibition": "0.73% (inactive)"},
      {"smiles": "C/C(=N\\Nc1cccc(C(=O)O)c1)c1ccc2c(c1)Nc1ccccc1S2", "inhibition": "20% (active)"},
      {"smiles": "Cc1nc(NC(=O)c2cccc(Cl)c2)sc1-c1csc(Nc2cccc(Cl)c2)n1", "inhibition": "61.2% (active)"},
      {"smiles": "O=C(C/C(=N\\NC(=O)c1ccccc1Br)C(F)(F)F)c1cccs1", "inhibition": "1.64% (inactive)"},
      {"smiles": "O=C(NNC(=O)c1ccc(-c2ccccc2)cc1)Nc1ccccc1", "inhibition": "-2.01% (inactive)"},
      {"smiles": "CC1=CC2=NC(=O)CC(C)(C(=O)N(CC(=O)NC(C)(C)C)Cc3ccccc3)N2C=C1", "note": "(stereo unspecified)", "inhibition": "0.82% (inactive)"},
      {"smiles": "Cc1cc(C)c(C2C3=C(Nc4c2c(C)nn4-c2ccccn2)c2ccccc2C3=O)c(C)c1", "note": "(stereo unspecified)", "inhibition": "-5.56% (inactive)"},
      {"smiles": "Fc1ccccc1N=C1Nc2cccc3cccc1c23", "inhibition": "3.49% (inactive)"},
      {"smiles": "Cn1cnnc1Sc1ccc(S(C)(=O)=O)cc1[N+](=O)[O-]", "inhibition": "0.49% (inactive)"},
      {"smiles": "Clc1ccccc1CSc1nnc(-c2ccco2)c(-c2ccco2)n1", "inhibition": "18.8% (active)"},
      {"smiles": "Cc1nc2ccccc2nc1N/N=C/c1ccc(O)cc1O", "inhibition": "5.03% (inactive)"},
      {"smiles": "COc1ccc(-c2nc(CS(=O)CC(=O)NCc3ccccc3)c(C)o2)cc1OC", "note": "(stereo unspecified)", "inhibition": "0.72% (inactive)"},
      {"smiles": "CO/N=C/c1ccc(N2CCN(C(=O)c3cccc(Cl)c3)CC2)c([N+](=O)[O-])c1", "inhibition": "4.08% (inactive)"},
      {"smiles": "COc1ccc(C2NC(=O)c3ccccc3N2)cc1", "note": "(stereo unspecified)", "inhibition": "-0.94% (inactive)"},
      {"smiles": "CC(CC(=O)N1CCN(c2ccccc2)CC1)S(=O)(=O)c1ccc2c(c1)NC(=O)CS2", "note": "(stereo unspecified)", "inhibition": "-0.25% (inactive)"},
      {"smiles": "O=C(NC1CC1)c1ccc(-c2ccccc2)cc1", "inhibition": "34.3% (active)"},
      {"smiles": "COc1ccc(OC)c(Nc2nc(-c3ccc(O)c(O)c3)cs2)c1", "inhibition": "20.1% (active)"},
      {"smiles": "O=c1[nH]c(SCc2ccccc2)nnc1-c1ccccc1", "inhibition": "-0.14% (inactive)"},
      {"smiles": "Cc1c(C(=O)N2CCCc3ccccc32)oc2ccccc12", "inhibition": "0.38% (inactive)"},
      {"smiles": "Cc1ccccc1NC(=O)c1cc(S(=O)(=O)Nc2cccc(C(=O)O)c2)ccc1Cl", "inhibition": "-0.84% (inactive)"},
      {"smiles": "Cc1ccc(-n2ncc3c(=O)n(-c4ccc(C)c(C)c4)c(-c4ccco4)nc32)cc1", "inhibition": "-5.3% (inactive)"},
      {"smiles": "COC/C=C/C1=CC2=CC(=O)C(C)(OC(=O)CCC(=O)OC)C(=O)C2=CO1", "note": "(stereo unspecified)", "inhibition": "8.02% (inactive)"},
      {"smiles": "CCN(CC(=O)NCc1ccc(Cl)cc1)C(=O)CSc1ccccc1", "inhibition": "1.51% (inactive)"},
      {"smiles": "Nc1ccc2nc3c(=O)[nH]c(=S)[nH]c3nc2c1", "inhibition": "29.3% (active)"},
      {"smiles": "COC(=O)CN1C(=O)[C@H]2[C@@H](/C=C/c3ccccc3)N3C(=O)CN(CC4CC4)C(=O)[C@@]3(Cc3ccccc3)[C@H]2C1=O", "inhibition": "-4.39% (inactive)"},
      {"smiles": "COc1ccc(NS(=O)(=O)c2cc(C(=O)Nc3ccccc3C(=O)O)ccc2C)cc1", "inhibition": "-3.09% (inactive)"},
      {"smiles": "Cc1c(C(=O)N2CCCc3ccccc32)sc2nc(-c3ccccc3)cn12", "inhibition": "2.92% (inactive)"},
      {"smiles": "Cc1ccc(NS(=O)(=O)c2ccc(N/N=C/c3ccccc3OCC(=O)O)c([N+](=O)[O-])c2)c(C)c1", "inhibition": "26.5% (active)"},
      {"smiles": "Cc1ccc(-c2ccnc3[nH]n(-c4ccccc4)c(=O)c23)cc1", "inhibition": "-1.58% (inactive)"},
      {"smiles": "CCCCC(=O)Nc1nc(C)c(-c2csc(Nc3ccc(Cl)cc3)n2)s1", "inhibition": "20.4% (active)"},
      {"smiles": "C=CCn1c(=S)[nH]c2scc(-c3ccco3)c2c1=O", "inhibition": "18.5% (active)"},
      {"smiles": "CC(C)(C)C(=O)OCc1nc(-c2ccc(O)c(O)c2)cs1", "inhibition": "-1.7% (inactive)"},
      {"smiles": "Cc1ccc(N/C(N)=N/c2nc(C(F)(F)F)cc(C(F)(F)F)n2)cc1", "inhibition": "-3.46% (inactive)"},
      {"smiles": "Brc1ccccc1C1Nc2cccc3cccc(c23)N1", "inhibition": "11.3% (inactive)"},
      {"smiles": "CC(C)[C@H](NC(=O)N1CC(=O)Nc2ccccc21)C(=O)N[C@@H](Cc1c[nH]c2ccccc12)C(=O)O", "inhibition": "0.98% (inactive)"},
      {"smiles": "Cc1ccc(C2Nc3cccc4cccc(c34)N2)cc1", "inhibition": "10.3% (inactive)"},
      {"smiles": "O=C(OCC1O[C@@H](OC(=O)c2cc(O)c(O)c(O)c2)[C@@H](OC(=O)c2cc(O)c(O)c(O)c2)[C@@H](OC(=O)c2cc(O)c(O)c(O)c2)[C@@H]1OC(=O)c1cc(O)c(O)c(O)c1)c1cc(O)c(O)c(O)c1", "note": "(stereo partly specified)", "inhibition": "62.1% (active)"},
      {"smiles": "Cc1cccc(COc2ccccc2/C=N/Nc2ccc([N+](=O)[O-])cc2)c1", "inhibition": "23% (active)"},
      {"smiles": "O=c1cc(O)nc(SCc2ccccc2Cl)[nH]1", "inhibition": "-1.05% (inactive)"},
      {"smiles": "Cc1ccc(-n2c(C)nnc2SCC(=O)NC2CC2)cc1", "inhibition": "2.72% (inactive)"},
      {"smiles": "COCCN1CCn2c(nc3cc(NS(C)(=O)=O)ccc32)C1", "inhibition": "2.47% (inactive)"},
      {"smiles": "Cc1ccccc1OCCOc1ccc([N+](=O)[O-])cc1/C=N/n1cnnc1", "inhibition": "-2.64% (inactive)"},
      {"smiles": "O=C(COc1ccccc1)Nc1nonc1NC(=O)COc1ccccc1", "inhibition": "-1.87% (inactive)"}
    ]}
  ]
}
